From PubChem
IL-1B inflam inh – inflammasome signaling inhibition, IL-1 beta readout. THP-1 LPS/ATP IL-1B secretion, AlphaLISA, 16 h; hits give low values. activity change, % at 57.5 µM. 360,000 compounds, 4.7% hits; in the data active = activity change below about -50%; inconclusive = mostly about -30% to -49%
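Secreted IL-1B measured by AlphaLISA bead assay after 16 h compound exposure of THP-1 cells; compounds (final up to 57.5 uM) added 1 h before LPS (250 ng/mL) and ATP (1.25 mM) stimulation; lower signal means less secretion.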
HT1080-NT tox – kills 2HG-producing HT-1080-NT fibrosarcoma cells; HT-1080-NT fibrosarcoma viability, CellTiter-Glo ATP luminescence, 48 h; Potency, µM (doses to about 46.1 µM), inactives show top-dose activity, negative = less viability, most hits filed as cytotoxic; 360,000 compounds, 1.6% hits; AID 686970;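 also: NT is the 2HG producing partner of a matched IDH1 knockdown line; potency is read from the fitted curve at half-maximal effect; 0% = DMSO-treated cells and -100% = media-only wells without cells; nearly all actives have a fitted effect of over 55% in size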
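Toxicity toward the 2HG-producing NT line was scored as %Activity, normalised to DMSO and no-cell wells, from CellTiter-Glo luminescence after 48 hours' treatment.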
HT1080 IDH1KD tx – kills HT-1080 cells with IDH1 knockdown; HT-1080 IDH1 knockdown viability, ATP luminescence, 48 h; Potency, µM (series often up to 46.1 µM), for the others: at the top dose activity, negative = toxicity, most hits filed as cytotoxic; 360,000 compounds, 2% hits;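 also: potency is read from the fitted curve at half-maximal effect; 0% = DMSO wells and -100% = cell-free medium wells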
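CellTiter-Glo luminescence after 48 h compound exposure at 37 degrees C of IDH1-knockdown HT-1080 cells in 5% FBS RPMI. %Activity scaled between DMSO wells and cell-free media wells, with curves fitted and assigned curve classes.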
DT40 TDP1 CPT – growth inhibition of DT40 Tdp1-/-;hTDP1 cells with camptothecin (screen for TDP1 inhibitors); chicken DT40 Tdp1-/-;hTDP1 cells + 20 nM CPT, ATP luminescence, 48 h; Potency, µM (titrated, usually from 46.2 µM), without a hit: top-dose activity change, negative = growth inhibition, actives largely listed as inhibitors; 420,000 compounds, 12% hits; AID 686979; also: potency is read from the fitted curve at half-maximal effect; nearly all actives have a fitted effect of over 55% in size
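Chicken DT40 Tdp1-/- cells stably complemented with human TDP1 were seeded at 400 cells/well in medium containing 20 nM camptothecin, exposed to pin-transferred compounds, and grown at 37 °C for at least 48 hr. Viability was read as ATP luminescence.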
DT40 TDP1 no CPT – qHTS for Inhibitors of human tyrosyl-DNA phosphodiesterase 1 (TDP1): qHTS in cells in absence of CPT; DT40 Tdp1-/- hTDP1 cells, no CPT, ATP luminescence, 48 h; Potency, µM (series often up to 46.2 µM), for the others: top-dose activity change, negative = growth inhibition, hits mostly inhibitors; 420,000 compounds, 15% hits; AID 686978, 2013; also: potency is read from the fitted curve at half-maximal effect; nearly all actives have a fitted effect of over 55% in size
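Cells were dispensed at 400 per well, compounds added by pin tool, plates incubated ≥48 hr at 37 °C, then CellTiter-Glo added for 30 min at room temperature before luminescence reading. Line: DT40 Tdp1-/- complemented with hTDP1; camptothecin omitted.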
The depositor's hits bear a star; ? = inconclusive; . = not tested or not shown; [ ] = another dose, or the depositor's remark. The list is not random: actives were taken first. Their share in the collection is about 19%. Unless noted, calls follow the shape of the dose curve; as a rule, active = well fitted curve in the direction sought with a large enough effect; inconclusive = small, poorly fitted or top-dose-only effect, or another doubt; inactive = no such curve, though single readings can be large; an effect the other way counts as inactive or inconclusive. Unless noted, % is scaled to controls: 0 for no effect and ±100 for the full control effect.

SMILES	IL-1B inflam inh	HT1080-NT tox	HT1080 IDH1KD tx	DT40 TDP1 CPT	DT40 TDP1 no CPT
O=C(COC(=O)c1ccc(Cl)cc1O)NC(=O)C1CCCCC1	12.1	7.6%	14.9%	4.0%	-1.1%
COc1ccc(-c2cc(C(F)F)n3ncc(C(=O)N4CCc5ccccc54)c3n2)cc1	46.3	3.26µM*	2.91µM*	3.66µM*	2.06µM*
COc1ccc(N(C(=O)c2ccco2)C(C(=O)NC2CCCCC2)c2cccs2)cc1OC (stereo not drawn)	5.6	0.6%	-2.1%	?	?
CCc1noc(C)c1C(=O)Oc1ccc(N(C)S(=O)(=O)c2ccc(C)cc2)cc1	-14.5	-15.2%	-17.9%	18.4µM*	2.59µM*
COc1cc2c(cc1[N+](=O)[O-])-c1ccc([N+](=O)[O-])cc1C2=NNC(N)=S	-15.4	2.1%	-0.4%	?	7.31µM*
COc1ccc(S(=O)(=O)N[C@@H](C)C(=O)OCC(=O)Nc2cc3oc4ccccc4c3cc2OC)cc1	13.3	3.7%	2.1%	?	14.6µM*
COc1ccc(CSc2ccc(S(=O)(=O)N3CCCC3)cn2)cc1F	-13.0	-12.6%	-11.0%	23.1µM*	16.4µM*
CCN(Cc1ccccc1)C(c1ccc(C)cc1)c1nnnn1C(C)(C)C (stereo not drawn)	-14.6	4.8%	1.2%	?	?
COc1cccc(NC(=O)C(=O)NCCC2CCCCN2S(=O)(=O)c2cccs2)c1 (stereo not drawn)	-9.0	-3.7%	-15.4%	?	16.4µM*
CC(C)Cc1nnc(NC(=O)CCS(=O)(=O)c2ccc(Cl)cc2)s1	12.9	-2.4%	3.7%	20.6µM*	?
Cc1cc2ccccn2c1C(=O)c1ccc(Cl)c([N+](=O)[O-])c1	-75.5*	-9.1%	-0.7%	20.6µM*	?
O=C(O)c1ccc(C=C(c2nc3ccccc3s2)c2nc3ccccc3s2)cc1	-108.4*	?	?	?	0.7%
CCOC(=O)c1c(NC(=O)Nc2cccc(Cl)c2)sc(C)c1C	-0.2	29.0%	14.2%	-4.9%	?
CN(NC(=O)NN(C)C(=O)c1ccccc1)C(=O)c1ccccc1	3.1	5.4%	1.0%	?	?
O=C(NCCN1CCC(n2c(=O)[nH]c3ccccc32)CC1)N1c2ccccc2Sc2ccccc21	-2.1	-11.8%	-14.1%	?	16.4µM*
O=C(Nc1ccc(C2=CN(Cc3ccccc3)CCC2=O)cc1)OCc1ccccc1	1.9	0.3%	-3.1%	-3.4%	-10.3%
CCOc1ccc(NC(=O)COc2nsnc2N2CCOCC2)cc1	7.4	7.8%	9.5%	16.4µM*	13µM*
COCCn1ccc2c(OCC(=O)Nc3cccc(NC(C)=O)c3)cccc2c1=O	-13.8	-4.8%	-0.7%	-23.2%	-24.6%
CCOC(=O)C(CC(=O)Nc1nc(C(C)=O)c(C)s1)C(C)c1ccccc1 (stereo not drawn)	47.6	-1.8%	-20.7%	6.4%	?
CC1=CC[C@@]2(CO)COC(c3ccccc3O)C1C2 (stereo partly drawn)	.	.	.	5.6%[9.04 µM]	9.2%[9.04 µM]
O=C(COC(=O)/C=C/c1ccccc1Cl)NCCNC(=O)COC(=O)/C=C/c1ccccc1Cl	6.1	-11.9%	-1.1%	-1.0%	-14.1%
O=C1c2ccccc2C(Nc2ccc(-c3nc4ccccc4[nH]3)cc2)N1Cc1ccco1 (stereo not drawn)	-1.5	-4.0%	-13.8%	?	18.4µM*
COc1ccc(-c2[nH]ncc2/C=N\NC(=O)c2ccc(C(C)(C)C)cc2)cc1OC	-0.1	-41.1%	?	?	25.9µM*
O=C(c1cccc(S(=O)(=O)N2CCc3ccccc32)c1)N1CCN(c2ccccc2)CC1	?	13µM*	?	?	29.1µM*
O=C(Nc1ccc(CN2CCOCC2)cc1)c1ccc(Br)o1	-7.3	6.6%	-7.9%	21.1%	-15.6%
SMILES	IL-1B inflam inh	HT1080-NT tox	HT1080 IDH1KD tx	DT40 TDP1 CPT	DT40 TDP1 no CPT
COc1ccc(NC(=O)c2ccc(NC(=O)c3ccco3)cc2)c(OC)c1	-50.0*	6.7%	3.8%	?	?
COc1ccc(/C=C/c2nccc3c2[nH]c2ccccc23)cc1	.	.	.	?	11.2µM*
COc1ccccc1CCn1cc(C#N)c(=O)[nH]c1=O	22.4	1.9%	-0.3%	0.8%	-16.8%
COc1cccc(CNC(=O)c2ccc3nc(-c4ccc(F)cc4)c(-c4ccc(F)cc4)nc3c2)c1	.	.	.	20.6µM*	13µM*
COc1ccccc1CNC(=O)COC(=O)COc1ccccc1Cc1ccccc1	-3.2	14.5%	15.9%	7.1%	?
CCn1cc(C(=O)NCC(OC)OC)c(=O)c2cc(S(=O)(=O)N3CCC(C)CC3)ccc21	-6.5	-4.7%	-1.5%	?	10.3µM*
CCOc1ccc(NC(=S)NC(=O)/C=C/c2ccc(C)cc2)c([N+](=O)[O-])c1	-2.1	-17.6%	-20.3%	14.6µM*	13µM*
CCOC(=O)N1CCN(C(=O)C(=O)NNC(=O)COc2ccc(Cl)cc2)CC1	28.6	13.4%	2.3%	5.1%	-5.2%
Cc1ccc(NC(=O)CSc2nc3c([nH]c4ccccc43)c(=O)n2C)cc1	36.8	-1.3%	-2.6%	13µM*	8.2µM*
CCOC(=O)N1CCN(Cc2cc(=O)oc3ccc(Cl)cc23)CC1	-3.4	-5.4%	4.4%	-27.5%	?
Cc1c(C)c2ccc(OC(C)C(=O)NCc3ccccn3)cc2oc1=O (stereo not drawn)	-25.0	5.9%	21.6%	9.5%	1.0%
O=C1c2ccccc2C(c2nnnn2-c2ccc3c(c2)OCCO3)N1Cc1cccs1 (stereo not drawn)	0.3	10.4%	6.9%	?	?
CCOc1ccc(Oc2ccc(C(F)(F)F)cc2N)cc1	-17.6	-1.0%	-3.2%	?	?
Cc1ccc(NC(=O)NCc2nc3ccccc3n2C)cc1	19.4	2.7%	1.4%	?	23.1µM*
COc1ccc(CCN2C(=O)c3ccccc3C2c2nnnn2C(C)C)cc1OC (stereo not drawn)	31.9	26.1%	?	?	-28.8%
COC(=O)[C@@]12CCCCN1[C@H](c1ccc(-c3cccc(Cl)c3)cc1)[C@H]1C(=O)N(C)C(=O)[C@H]12	-7.5	-0.1%	1.2%	?	23.1µM*
Cc1sc2ncnc(SCC(=O)N3c4ccccc4Sc4ccc(Cl)cc43)c2c1C	15.2	14.1%	15.3%	-9.8%	?
Cc1ccc(-c2csc(NC(=O)CSc3nc(C)cc(=O)[nH]3)n2)cc1	34.3	1.8%[9.24 µM]	9.2%	18.4µM*	18.4µM*
CN(C(=O)/C=C/c1ccc2c(c1)OCO2)c1ccccc1	-3.1	0.0%	-10.4%	-17.4%	?
O=C(OCC(=O)N1CCc2ccccc21)c1ccc(Cl)nc1	22.6	-2.6%	1.7%	-14.1%	-0.1%
COc1cccc(S(=O)(=O)Nc2ccc3c(c2)C(=O)N(C)C[C@H](OC)[C@H](C)CN[C@@H](C)CO3)c1	16.0	19.5%	13.3%	6.9%	-4.2%
